Reference: PubChem BioAssay
Potency and affinity values are given separately. Active and inactive are the calls of the source. Cut-off not given; nearly all actives show IC50 up to about 0.98 µM.

Target: Calcium-dependent protein kinase 1 (Plasmodium falciparum (isolate 3D7)) (UniProt P62344)
Experiment: PfCDPK1 kinase inhibitors, biochemical, TCAMS library (AID 1159585);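 further: inhibitors leave more ATP so luminescence rises with inhibition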
Conditions: recombinant PfCDPK1, Kinase-Glo ATP depletion luminescence

Chain of Calcium-dependent protein kinase 1 (Plasmodium falciparum (isolate 3D7)) (P62344 whole entry, looked up): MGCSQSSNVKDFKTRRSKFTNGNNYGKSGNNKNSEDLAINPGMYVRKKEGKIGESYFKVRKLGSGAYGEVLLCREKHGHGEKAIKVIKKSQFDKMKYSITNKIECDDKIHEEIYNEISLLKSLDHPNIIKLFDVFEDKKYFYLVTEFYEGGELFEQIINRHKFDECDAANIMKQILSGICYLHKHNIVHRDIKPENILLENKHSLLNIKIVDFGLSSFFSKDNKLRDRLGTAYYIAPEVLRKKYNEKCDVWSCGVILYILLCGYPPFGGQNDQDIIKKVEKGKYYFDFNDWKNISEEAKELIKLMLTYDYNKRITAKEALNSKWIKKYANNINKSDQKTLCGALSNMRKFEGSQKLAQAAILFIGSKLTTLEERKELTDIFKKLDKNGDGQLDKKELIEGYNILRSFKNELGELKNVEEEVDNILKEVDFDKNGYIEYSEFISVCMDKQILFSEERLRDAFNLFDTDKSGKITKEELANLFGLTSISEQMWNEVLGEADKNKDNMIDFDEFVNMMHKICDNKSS

outcome, inactive:
COc1ccc2nc(C)cc(NN=Cc3ccccc3Cl)c2c1
COc1ccccc1NC(=O)c1cc(C(=O)c2cc(Cl)ccc2O)cn(-c2ccccc2OC)c1=O
CCc1c(C)nc2nc(Cc3cccc(F)c3)nn2c1N1CCN(c2ccccn2)CC1
COc1ccc(NC(=O)NC2CCN(CCCOc3ccnc4cc(Cl)ccc34)C2)cc1OC (stereo not given)
CN1CCCN(Cc2ccc(-c3cccc(NC(=O)c4ccc(F)cc4)c3)cc2)CC1
Cc1cc(NCC2CCN(CC3CCCCC3)C2)nc(Nc2ccc(Br)cc2)n1 (stereo not given)
Cc1cccc2[nH]c(-c3ccc(-c4cccc(NC(=O)NCc5cccc(F)c5)c4)cc3)nc12
CCOC(=O)C(C)(C)Oc1ccc(C(=C2CC(C)(C)CC(C)(C)C2)c2ccc(O)cc2)cc1
CN(C)CCCN(C)C(=O)c1cc2cc(-c3ccccc3)ccc2n1S(=O)(=O)c1ccccc1
CCN(CC)c1cc(C)c2cc(NC(=O)c3cc(=O)c4ccccc4o3)ccc2n1
COc1ccc(Cl)cc1N1CCN(CCCNC(=O)c2ccc(-c3nc4cc5ccccc5cc4[nH]3)c(F)c2)CC1
O=S(=O)(NCCN1CCCC1)c1cccc(-c2ccccc2CNC2Cc3ccccc3C2)c1
CCCC(C)NC(=O)C(N)Cc1cccc(I)c1 (stereo not given)
CCCCCCCCNc1c2ccc(Cl)cc2nc2ccc(OC)cc12
CN1CCC(C(=O)Nc2cccc(-c3ccc(-c4nc5ccc(C(F)(F)F)cc5[nH]4)s3)c2)CC1
Cc1cc(NCCC(=O)NCCc2ccccc2)nc(NCCc2ccc(F)cc2)n1
CCCC(C)Nc1nc(C)cc(N[C@@H](CC(C)C)C(=O)NCCOc2ccccc2)n1 (stereo not given in full)
CN(C)CCNC(=O)N1CCCN(c2ncnc3cc(-c4ccccc4)sc23)CC1
CC(=O)Nc1cccc(C(=O)Nc2cccc(-c3cccc(-c4nc5ccccc5[nH]4)c3)c2)c1
CC(CN(C)C)C(=O)Nc1ccc(-c2cccc(-c3nc4ccccc4[nH]3)c2)cc1 (stereo not given)
O=C(/C=C/c1ccc(Cl)c(Cl)c1)NCCCCCN1CCC(NC(=O)Nc2ccccc2Cl)CC1
CCc1cc2c(N)nc(N)nc2nc1-c1ccccc1
CC(C)CNCc1cccc(-c2cccc(CNCCCN3CCN(C)CC3)c2)c1
Clc1ccc2c(NCCNc3ccnc4cc(Cl)ccc34)ccnc2c1
CC(C)(C)c1ccc(NC(=O)c2cccc(CN3CCCN(Cc4ccc(F)cc4)CC3)c2)cc1
COc1ccc(CNCc2ccc(F)cc2)cc1-c1ccc(OC)c(S(=O)(=O)NCCN2CCCC2)c1
NC1=NC(c2ccccc2)(c2ccccc2)C(=O)N1CC1CCC1
O=C1C(c2ccccc2)=C(Nc2cc(Cl)cc(Cl)c2)c2ccccc21
Cc1cc(C2CCN(CCCCNC(=O)c3ccc(NC(=O)c4ccc(Cl)cc4)cc3)CC2)c(C)cc1OCc1cccnc1
C=C[C@H]1CN(CCCCCCC)CC[C@H]1CCN(C)c1ccnc2ccc(OC)cc12
COc1ccc(CN(C)CCCSc2ccc(NC(=O)c3cccc4c(=O)cc(-c5ccccc5)[nH]c34)cc2)cc1OC
CC(=O)N1N=C(c2ccc(Cl)cc2)Sc2c1nc(C1CCCCC1)n2C(C)=O
OC(CNc1ccnc(Nc2cccc(Cl)c2)n1)c1cccc(C(F)(F)F)c1 (stereo not given)
CCc1cc(I)c2c(c1)C(NCCCNc1cc(=O)c3ccccc3[nH]1)CCN2 (stereo not given)
O=C1C(c2ccccc2)=C(Nc2ccc(Cl)cc2)c2ccccc21
Cc1cc(CNCCCCCCCNCc2cccc([N+](=O)[O-])c2)ccc1O
Cc1[nH]c2cccc(F)c2c(=O)c1Cc1ccc(Cl)cc1 (tested in a mixture with another compound)
COc1ccc2ncc(F)c(CCN3CCC(CNC(=O)C(=O)c4c[nH]c5ccccc45)CC3)c2n1
O=C(Nc1ccc(Cn2ncc(N3CCCNCC3)c(Cl)c2=O)cc1)Nc1ccc(-c2ccccc2)cc1
CC(=O)N/N=C/[C@H](CCc1ccccc1)NC(=O)[C@H](CC(C)C)NC(=O)c1ccc(OCCN2CCOCC2)cc1
